High-throughput results as filed in PubChem.
The list is not random: actives were taken first. Their share in the collection is about 3.5%.
FBW7 activator – FBW7 E3 ligase activators, primary screen, biochemical, AlphaScreen, human. F-box/WD repeat-containing protein 7 (Homo sapiens), Q969H0. AlphaScreen FBW7–phospho-cyclin E peptide binding, activator screen. normalized activity (activation), % at 26.1 µM. 0.13% of 650,000 active. AID 1259310, 2017; in the data active means normalized activity above about 1.9%;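 further: purified mutant Fbw7 with reduced substrate affinity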
MITF inh – MITF inhibitors, primary screen, biochemical, AlphaScreen, human; inhibition, % at 2.6 µM; 0.91% of 650,000 active; AlphaScreen MITF homodimerization, bead proximity signal; in the data active means inhibition above about 50%;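 further: 0% = vehicle wells with protein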
GPR151 activ – activators of human GPR151, primary screen, cell-based, PathHunter beta-arrestin, luminescence | 1% of 650,000 active | G-protein coupled receptor 151 (Homo sapiens), Q8TDV0 | AID 1508602, 2020 | activation, % at 11.2 µM | PathHunter beta-arrestin GPR151 cells; in the data active means activation above about 4.9%;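 further: 0% = median of compound wells and 100% = cells with positive control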
Target sequence (Q8TDV0 whole entry, looked up): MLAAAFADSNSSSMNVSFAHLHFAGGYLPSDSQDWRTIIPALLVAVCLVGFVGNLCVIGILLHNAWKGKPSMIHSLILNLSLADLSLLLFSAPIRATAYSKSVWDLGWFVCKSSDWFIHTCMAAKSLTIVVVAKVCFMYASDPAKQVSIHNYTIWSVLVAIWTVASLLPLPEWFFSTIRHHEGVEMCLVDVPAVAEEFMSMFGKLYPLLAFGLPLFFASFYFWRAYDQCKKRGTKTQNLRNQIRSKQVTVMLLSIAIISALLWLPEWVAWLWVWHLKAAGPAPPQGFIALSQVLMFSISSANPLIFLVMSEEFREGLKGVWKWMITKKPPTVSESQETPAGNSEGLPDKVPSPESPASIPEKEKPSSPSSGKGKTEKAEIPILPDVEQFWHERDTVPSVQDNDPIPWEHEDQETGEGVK
TEAD-YAP block – TEAD-YAP interaction inhibition, primary screen, TEAD-YAP interaction inhibitor project, luminescence, HEK-TIYL cells; TEAD-Gal4/YAP UAS-luciferase luminescence; inhibition, % at 9.12 µM; 1.4% of 640,000 active; in the data active means inhibition above about 32%;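 further: 0% = median of test compound wells and 100% = reference inhibitor wells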
GPR151 confirm – GPR151 activators, triplicate retest, confirmation, cell-based, PathHunter beta-arrestin, luminescence; shares compounds with GPR151 activ; GPR151 PathHunter beta-arrestin cells, 90 min; % of EA-reagent control over plate median; activation, % at 11.2 µM; 6,700 tested, under 10 active;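 active means mean percent activation across replicates above the confirmation screen cutoff of 4.91%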
GPR119 counter – GPR119 activators in beta-arrestin cells, counter-screen for GPR151 activator project, cell-based, PathHunter beta-arrestin, luminescence, triplicate; shares compounds with GPR151 activ; 90 min; 0 = compound-well median, 100 = enzyme-acceptor control; activation, % at 11.2 µM; 0.3% of 6,700 active; AID 1508611, 2020;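 active means mean percent activation in the counterscreen above 29.09%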;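 further: counterscreen on off-target GPR119 to flag nonselective hits from the GPR151 activator screen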
Numbers without * were called inactive; / = no result given.

SMILES	FBW7 activator	MITF inh	GPR151 activ	TEAD-YAP block	GPR151 confirm	GPR119 counter
COc1ccc(-c2nnc3n2N=C(c2cccc(OC)c2)CS3)cc1	0	-11	-1	4	/	/
O=C(COc1ccc([N+](=O)[O-])cc1)Nc1cccc2cccnc12	0	-1	5.9*	5	0	8
O=C1NC2(CCN(Cc3ccc4ncccc4c3)CC2)Nc2ccccc21	0	2	0	1	/	/
COC(=O)c1cc(-c2ccccc2)sc1NC(=O)CN1C(=O)c2ccccc2C1=O	0	6	15*	5	0	2
COc1cc(-c2ccc(/C=C/c3[nH]c(=O)[nH]c(=O)c3Cl)o2)c(OC)cc1Cl	0	-7	-1	1	/	/
CCOC(=O)C1=C(C)N=c2s/c(=C\c3ccc(-c4ccc(I)cc4)o3)c(=O)n2C1c1ccccc1 (configuration not stated)	0	11	0	0	/	/
FC(F)(F)c1ccc(NC2=NCCC2)cc1	0	19	0	-8	/	/
CCOc1ccc2nc(N3CCCC3C(=O)NCc3ccc(C)o3)nc(C)c2c1 (configuration not stated)	0	-9	0	-16	/	/
C=CCN1C(=O)/C(=C/c2ccc(Cl)cc2)C(=O)NC1=S	0	5	16*	0	-1	-12
COc1cc(CC(=O)N2CCc3nc(N4CCCC4)[nH]c(=O)c3C2)cc(OC)c1OC	0	5	0	3	/	/
CN(C)c1ccc(NC2CC(=O)N(c3cccc4ccccc34)C2=O)cc1 (configuration not stated)	0	33	5.6*	5	0	4
CCC(CC)C(=O)O/N=C(\N)Cc1ccc(OC)cc1	0	12	9.3*	3	1	-1
Cc1cc(C(=O)NN2CCOCC2)c(C)o1	0	8	7.6*	3	0	7
CCOC(=O)N1CCN(S(=O)(=O)c2ccc(C(=O)Nc3nc(-c4cccnc4)cs3)cc2)CC1	0	4	0	-6	/	/
Cc1noc(C)c1CN1C(=O)NC2(CCc3ccccc32)C1=O (configuration not stated)	0	5	0	-8	/	/
c1ccc(Cn2cc(-c3ccc(Nc4nccc(-c5cncc(N6CCOCC6)c5)n4)cc3)cn2)cc1	0	2	6.8*	31	1	24
c1cc(CNc2nc3nonc3nc2NC2CC2)c2cc[nH]c2c1	0	10	5.5*	-1	0	8
O=C(N/N=C/c1cccc([N+](=O)[O-])c1)c1cc(O)c(O)c(O)c1	0	15	5.7*	-10	1	4
C/C(CC(C)C)=N/NC(=O)c1ccc(Br)cc1	0	-16	0	-16	/	/
CC(C)/C(=N\NC(N)=S)c1ccccc1	0	10	6.5*	6	0	4
O=C1CN(C(=O)COC(=O)c2ccc(I)cc2)c2ccccc2N1	0	6	1	7	/	/
Nc1cc(C(=O)OCC(=O)Nc2cccc(S(N)(=O)=O)c2)ccc1Cl	0	9	6.4*	2	0	-3
O=C(Nc1ccc(N2CCOCC2)cc1)c1csc(N2CCC(N3CCOCC3)CC2)n1	0	0	0	-24	/	/
CCCc1cc(NCCc2ccc(OC)c(OC)c2)n2ncnc2n1	0	3	2	-3	/	/
FC(F)(F)c1ccc(NCCN2CCOCC2)nc1	0	-13	8.2*	2	0	2
O=C1NC(=O)C(=Cc2ccc(OC(=O)c3ccccc3Cl)cc2)C(=O)N1	-1	-10	5.5*	-3	0	3
Fc1ccccc1CN1CCN(C2CCCC2)CC1	0	29	-2	-1	/	/
COC(=O)c1ccc(/C=N/Nc2ccccc2[N+](=O)[O-])cc1	0	-2	4.9*	-29	0	-7
CCNS(=O)(=O)c1ccc(NC(=O)c2ccccc2OCC)cc1	1	19	0	7	/	/
COC(=O)c1cccc(C(=O)N2CCC[C@@H]3CN(C(=O)C(C)C)CC[C@H]32)c1	0	5	7.1*	-6	0	11
